Experimental data reported in the supplement of paper PMC11732987, “Enantioselective OTUD7B fragment discovery through chemoproteomics screening and high-throughput optimisation” (Communications Chemistry, 2025).

Key:
Assay in all cases: log2 ratio of Biotin-Ahx-Ub-VS probe labelling (fragment/DMSO); higher = less target engagement (more negative = stronger competition), active = hit call of the paper (q ≤ 0.05, log2 ratio ≤ -1)
Conditions in all cases: compound concentration: 200 uM; treatment time: 3 h
USP34 = USP34 (UniProt Q70CQ2)
USP34, sequence (Q70CQ2 whole entry, the tested form may be a part): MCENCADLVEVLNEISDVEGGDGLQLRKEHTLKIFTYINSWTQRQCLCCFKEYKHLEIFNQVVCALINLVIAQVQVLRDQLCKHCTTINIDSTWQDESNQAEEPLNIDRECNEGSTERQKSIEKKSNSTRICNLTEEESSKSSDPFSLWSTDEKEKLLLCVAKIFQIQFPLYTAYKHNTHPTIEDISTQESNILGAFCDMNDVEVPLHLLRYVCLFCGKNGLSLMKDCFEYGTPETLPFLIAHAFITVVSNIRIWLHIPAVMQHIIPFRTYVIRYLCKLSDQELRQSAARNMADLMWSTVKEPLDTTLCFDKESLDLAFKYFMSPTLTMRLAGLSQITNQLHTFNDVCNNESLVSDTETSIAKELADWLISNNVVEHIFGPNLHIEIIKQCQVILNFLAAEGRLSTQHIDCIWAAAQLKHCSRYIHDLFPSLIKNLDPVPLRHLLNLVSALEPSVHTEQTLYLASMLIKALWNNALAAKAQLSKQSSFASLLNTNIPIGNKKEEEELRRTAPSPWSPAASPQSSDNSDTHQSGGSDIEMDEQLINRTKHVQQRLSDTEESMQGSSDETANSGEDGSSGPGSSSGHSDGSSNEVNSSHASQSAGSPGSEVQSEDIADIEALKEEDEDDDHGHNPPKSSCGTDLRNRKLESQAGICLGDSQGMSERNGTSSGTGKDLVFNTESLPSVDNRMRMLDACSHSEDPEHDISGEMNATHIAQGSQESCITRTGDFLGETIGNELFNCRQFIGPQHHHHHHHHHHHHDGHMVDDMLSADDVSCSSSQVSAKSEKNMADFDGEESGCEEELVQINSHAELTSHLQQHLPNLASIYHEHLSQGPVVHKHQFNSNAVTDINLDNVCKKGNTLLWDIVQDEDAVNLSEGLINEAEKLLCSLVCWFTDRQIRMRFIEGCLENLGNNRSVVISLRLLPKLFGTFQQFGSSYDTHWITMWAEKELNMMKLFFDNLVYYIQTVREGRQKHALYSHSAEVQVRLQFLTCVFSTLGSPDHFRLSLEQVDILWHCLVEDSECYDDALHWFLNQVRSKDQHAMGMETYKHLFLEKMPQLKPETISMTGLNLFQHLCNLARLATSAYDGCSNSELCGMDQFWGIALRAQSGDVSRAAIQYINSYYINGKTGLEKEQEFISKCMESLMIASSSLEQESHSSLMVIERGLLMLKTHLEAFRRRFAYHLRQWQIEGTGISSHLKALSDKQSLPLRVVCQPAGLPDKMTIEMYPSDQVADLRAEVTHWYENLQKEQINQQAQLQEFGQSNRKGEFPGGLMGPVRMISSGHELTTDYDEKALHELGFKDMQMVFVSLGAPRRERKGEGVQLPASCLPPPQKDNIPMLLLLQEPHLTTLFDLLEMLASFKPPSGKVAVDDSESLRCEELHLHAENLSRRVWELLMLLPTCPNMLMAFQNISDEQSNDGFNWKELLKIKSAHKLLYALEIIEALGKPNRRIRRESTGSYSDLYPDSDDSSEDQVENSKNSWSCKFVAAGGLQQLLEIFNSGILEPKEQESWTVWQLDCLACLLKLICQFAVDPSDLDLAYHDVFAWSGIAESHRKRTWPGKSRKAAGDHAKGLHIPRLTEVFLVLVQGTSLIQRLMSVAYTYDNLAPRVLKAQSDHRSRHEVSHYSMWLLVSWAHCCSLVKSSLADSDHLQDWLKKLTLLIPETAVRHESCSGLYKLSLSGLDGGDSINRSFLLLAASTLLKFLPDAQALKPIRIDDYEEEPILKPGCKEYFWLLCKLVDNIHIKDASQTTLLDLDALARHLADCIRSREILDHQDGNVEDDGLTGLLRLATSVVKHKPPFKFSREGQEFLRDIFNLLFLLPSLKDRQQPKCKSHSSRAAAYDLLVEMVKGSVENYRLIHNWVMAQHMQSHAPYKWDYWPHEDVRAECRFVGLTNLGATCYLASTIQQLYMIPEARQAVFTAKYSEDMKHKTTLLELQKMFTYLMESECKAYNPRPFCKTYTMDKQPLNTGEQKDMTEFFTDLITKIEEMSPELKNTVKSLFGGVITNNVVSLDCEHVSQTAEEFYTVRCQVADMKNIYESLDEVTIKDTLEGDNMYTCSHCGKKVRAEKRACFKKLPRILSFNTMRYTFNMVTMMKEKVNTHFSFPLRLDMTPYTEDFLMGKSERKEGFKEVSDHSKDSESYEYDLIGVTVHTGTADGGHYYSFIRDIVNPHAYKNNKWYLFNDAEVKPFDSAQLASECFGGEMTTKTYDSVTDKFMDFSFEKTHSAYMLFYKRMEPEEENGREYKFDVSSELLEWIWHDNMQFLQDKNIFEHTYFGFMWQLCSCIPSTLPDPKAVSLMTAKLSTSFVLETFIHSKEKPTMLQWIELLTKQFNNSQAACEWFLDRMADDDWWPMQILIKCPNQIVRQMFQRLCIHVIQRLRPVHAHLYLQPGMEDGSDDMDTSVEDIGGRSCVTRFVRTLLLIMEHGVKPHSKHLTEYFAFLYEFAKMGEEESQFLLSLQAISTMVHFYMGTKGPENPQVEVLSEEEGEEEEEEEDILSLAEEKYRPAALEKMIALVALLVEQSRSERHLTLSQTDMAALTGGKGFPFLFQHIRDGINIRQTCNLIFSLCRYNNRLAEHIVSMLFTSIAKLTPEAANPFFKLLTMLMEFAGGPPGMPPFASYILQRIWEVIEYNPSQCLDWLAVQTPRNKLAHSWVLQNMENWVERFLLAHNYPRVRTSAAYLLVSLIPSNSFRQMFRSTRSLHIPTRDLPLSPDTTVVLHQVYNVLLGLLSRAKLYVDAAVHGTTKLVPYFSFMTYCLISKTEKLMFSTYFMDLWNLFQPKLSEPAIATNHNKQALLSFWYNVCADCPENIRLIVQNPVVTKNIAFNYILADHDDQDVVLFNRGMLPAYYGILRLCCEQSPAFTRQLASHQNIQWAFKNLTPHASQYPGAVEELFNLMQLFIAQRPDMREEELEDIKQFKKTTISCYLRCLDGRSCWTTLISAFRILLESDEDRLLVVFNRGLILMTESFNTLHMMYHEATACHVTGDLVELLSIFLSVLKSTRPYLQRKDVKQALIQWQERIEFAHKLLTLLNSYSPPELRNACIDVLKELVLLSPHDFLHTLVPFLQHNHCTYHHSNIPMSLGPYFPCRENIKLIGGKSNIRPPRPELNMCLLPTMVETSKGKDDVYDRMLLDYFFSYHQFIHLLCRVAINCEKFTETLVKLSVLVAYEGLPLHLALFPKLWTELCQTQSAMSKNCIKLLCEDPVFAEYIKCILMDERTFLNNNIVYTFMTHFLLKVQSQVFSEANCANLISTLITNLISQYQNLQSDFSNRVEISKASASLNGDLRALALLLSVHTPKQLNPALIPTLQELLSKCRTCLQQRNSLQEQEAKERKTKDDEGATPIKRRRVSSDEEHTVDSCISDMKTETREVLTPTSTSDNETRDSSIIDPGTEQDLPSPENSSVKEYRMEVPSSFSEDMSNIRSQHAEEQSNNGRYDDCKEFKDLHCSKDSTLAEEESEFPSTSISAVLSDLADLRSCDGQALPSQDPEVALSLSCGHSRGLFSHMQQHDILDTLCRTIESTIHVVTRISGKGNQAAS
Procedure, shortened: (§1)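 Triplicate samples of HEK293T lysate, 495 µg each, received fragment at 200 µM or vehicle for 3 h, followed by Biotin-Ahx-Ub-VS (0.5 µM final) for 1 h. After NeutrAvidin enrichment of labelled DUBs and LysC/trypsin digestion, peptides were run by diaPASEF LC-MS/MS. The values are average log2 fragment/vehicle ratios from global-median-normalised Spectronaut label-free quantities, tested by unpaired t-test on proteins having ≥2 unique peptides.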

USP36 = molecular target: T1, USP36 (UniProt Q9P275)
T1 sequence (whole entry): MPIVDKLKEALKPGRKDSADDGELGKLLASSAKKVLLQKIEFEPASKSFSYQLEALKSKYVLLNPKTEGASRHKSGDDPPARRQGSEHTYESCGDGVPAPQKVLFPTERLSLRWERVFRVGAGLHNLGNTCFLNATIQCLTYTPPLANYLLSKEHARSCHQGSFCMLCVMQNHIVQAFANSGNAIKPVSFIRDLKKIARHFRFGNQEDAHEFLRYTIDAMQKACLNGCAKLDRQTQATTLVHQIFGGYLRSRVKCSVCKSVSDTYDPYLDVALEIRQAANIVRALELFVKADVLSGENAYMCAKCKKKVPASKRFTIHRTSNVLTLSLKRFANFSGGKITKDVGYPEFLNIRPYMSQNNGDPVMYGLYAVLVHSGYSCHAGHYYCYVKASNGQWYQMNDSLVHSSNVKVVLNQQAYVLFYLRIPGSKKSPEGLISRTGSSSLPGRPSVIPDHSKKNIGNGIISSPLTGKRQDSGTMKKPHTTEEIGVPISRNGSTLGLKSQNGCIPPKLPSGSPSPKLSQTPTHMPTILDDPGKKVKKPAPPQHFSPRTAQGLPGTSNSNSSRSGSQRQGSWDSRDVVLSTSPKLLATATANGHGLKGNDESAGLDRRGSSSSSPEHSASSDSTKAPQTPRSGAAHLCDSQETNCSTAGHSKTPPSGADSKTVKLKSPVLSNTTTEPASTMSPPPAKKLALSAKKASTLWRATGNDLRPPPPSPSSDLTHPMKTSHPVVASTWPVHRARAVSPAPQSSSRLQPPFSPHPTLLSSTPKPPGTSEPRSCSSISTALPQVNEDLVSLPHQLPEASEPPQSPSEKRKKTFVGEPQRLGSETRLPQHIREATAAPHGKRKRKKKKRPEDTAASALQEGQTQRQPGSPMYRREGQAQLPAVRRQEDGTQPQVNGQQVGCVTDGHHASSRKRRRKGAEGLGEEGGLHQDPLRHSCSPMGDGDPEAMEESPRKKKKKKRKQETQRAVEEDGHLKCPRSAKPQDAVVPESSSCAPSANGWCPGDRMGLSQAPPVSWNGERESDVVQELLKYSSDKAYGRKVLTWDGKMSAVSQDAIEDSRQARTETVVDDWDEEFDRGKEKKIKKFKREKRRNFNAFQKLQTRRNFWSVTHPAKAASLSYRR
Procedure, shortened: as §1

USP38 = molecular target: T2, USP38 (UniProt Q8NB14)
T2 sequence (whole entry): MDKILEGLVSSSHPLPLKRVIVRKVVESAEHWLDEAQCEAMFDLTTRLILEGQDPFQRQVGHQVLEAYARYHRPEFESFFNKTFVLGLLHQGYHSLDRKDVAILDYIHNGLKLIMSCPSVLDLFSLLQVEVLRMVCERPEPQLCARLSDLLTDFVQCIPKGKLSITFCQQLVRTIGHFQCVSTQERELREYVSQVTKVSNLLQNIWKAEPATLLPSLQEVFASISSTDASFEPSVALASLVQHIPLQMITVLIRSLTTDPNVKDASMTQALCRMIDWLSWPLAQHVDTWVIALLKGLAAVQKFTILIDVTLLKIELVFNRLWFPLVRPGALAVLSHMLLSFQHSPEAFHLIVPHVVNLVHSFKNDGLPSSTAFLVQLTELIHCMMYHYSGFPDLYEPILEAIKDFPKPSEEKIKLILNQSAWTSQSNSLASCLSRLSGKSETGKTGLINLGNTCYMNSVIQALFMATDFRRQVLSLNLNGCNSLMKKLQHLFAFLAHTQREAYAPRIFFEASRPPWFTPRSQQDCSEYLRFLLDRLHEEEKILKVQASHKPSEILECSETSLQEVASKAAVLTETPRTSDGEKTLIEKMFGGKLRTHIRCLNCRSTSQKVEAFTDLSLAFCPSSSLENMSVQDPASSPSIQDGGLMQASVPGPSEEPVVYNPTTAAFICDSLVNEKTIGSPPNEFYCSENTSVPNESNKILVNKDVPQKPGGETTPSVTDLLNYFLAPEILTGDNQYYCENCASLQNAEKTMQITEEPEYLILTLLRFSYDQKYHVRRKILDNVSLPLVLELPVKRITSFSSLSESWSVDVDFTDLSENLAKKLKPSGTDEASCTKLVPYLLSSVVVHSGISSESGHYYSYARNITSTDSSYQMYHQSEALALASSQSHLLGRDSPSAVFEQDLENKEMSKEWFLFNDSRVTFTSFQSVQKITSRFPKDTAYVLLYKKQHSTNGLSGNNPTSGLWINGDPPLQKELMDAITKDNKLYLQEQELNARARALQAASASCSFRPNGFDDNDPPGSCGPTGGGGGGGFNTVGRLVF
Procedure, shortened: as §1

USP39 = molecular target: T3, USP39 (UniProt Q53GS9)
T3 sequence (whole entry): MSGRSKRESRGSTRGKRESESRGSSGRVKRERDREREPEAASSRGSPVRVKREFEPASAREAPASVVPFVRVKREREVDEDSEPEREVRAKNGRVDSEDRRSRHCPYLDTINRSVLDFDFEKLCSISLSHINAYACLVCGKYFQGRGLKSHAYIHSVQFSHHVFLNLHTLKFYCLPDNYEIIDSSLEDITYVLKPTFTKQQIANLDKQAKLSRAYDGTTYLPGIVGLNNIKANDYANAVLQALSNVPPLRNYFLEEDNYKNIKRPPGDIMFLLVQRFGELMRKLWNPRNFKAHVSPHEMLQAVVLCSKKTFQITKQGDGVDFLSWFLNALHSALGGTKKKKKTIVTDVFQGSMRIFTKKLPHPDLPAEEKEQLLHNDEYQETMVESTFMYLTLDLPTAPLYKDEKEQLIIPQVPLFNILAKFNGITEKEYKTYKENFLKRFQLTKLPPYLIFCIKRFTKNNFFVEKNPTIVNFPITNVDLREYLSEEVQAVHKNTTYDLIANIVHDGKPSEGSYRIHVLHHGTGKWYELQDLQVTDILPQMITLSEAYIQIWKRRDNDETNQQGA
Procedure, shortened: as §1

USP4 = molecular target: T4, USP4 (UniProt Q13107)
T4 sequence (whole entry): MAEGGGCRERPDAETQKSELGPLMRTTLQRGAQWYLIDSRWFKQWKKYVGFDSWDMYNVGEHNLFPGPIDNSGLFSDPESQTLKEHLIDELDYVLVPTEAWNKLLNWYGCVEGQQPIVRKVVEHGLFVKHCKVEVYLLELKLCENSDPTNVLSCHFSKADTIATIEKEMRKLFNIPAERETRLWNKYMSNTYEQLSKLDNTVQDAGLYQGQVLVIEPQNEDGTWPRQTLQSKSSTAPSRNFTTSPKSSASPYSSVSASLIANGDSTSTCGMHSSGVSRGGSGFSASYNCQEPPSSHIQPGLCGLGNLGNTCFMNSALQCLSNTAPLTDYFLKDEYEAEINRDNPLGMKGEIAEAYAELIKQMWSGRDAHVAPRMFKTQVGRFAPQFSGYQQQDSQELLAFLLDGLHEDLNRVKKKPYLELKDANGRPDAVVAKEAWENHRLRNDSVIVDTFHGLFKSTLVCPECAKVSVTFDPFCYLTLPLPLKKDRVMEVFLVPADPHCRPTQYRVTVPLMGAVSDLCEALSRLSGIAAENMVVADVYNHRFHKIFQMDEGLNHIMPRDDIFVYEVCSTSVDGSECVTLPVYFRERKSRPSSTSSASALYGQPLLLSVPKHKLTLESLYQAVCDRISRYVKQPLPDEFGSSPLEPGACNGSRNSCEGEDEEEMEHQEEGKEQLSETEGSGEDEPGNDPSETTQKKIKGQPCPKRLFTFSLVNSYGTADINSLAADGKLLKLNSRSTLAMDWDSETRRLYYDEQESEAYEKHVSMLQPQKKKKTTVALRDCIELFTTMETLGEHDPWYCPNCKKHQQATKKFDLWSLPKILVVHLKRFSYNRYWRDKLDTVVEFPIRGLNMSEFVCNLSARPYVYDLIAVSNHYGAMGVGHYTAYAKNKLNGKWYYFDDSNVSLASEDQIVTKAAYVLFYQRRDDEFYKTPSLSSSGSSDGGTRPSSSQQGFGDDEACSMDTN
Procedure, shortened: as §1

Measured: log2 ratio of Biotin-Ahx-Ub-VS probe labelling

O=C(CCl)N1c2ccccc2NC(=O)C12CCCC2
inactive: USP34 -0.193 | USP36 0.111 | USP38 0.18 | USP39 0.678 | USP4 -0.0657
